# Source: PubChem BioAssay (National Center for Advancing Translational Sciences (NCATS))
# TRHR ag = activates the human TRH receptor. hit rate 0.18% among 360,000. AID 493084. P34981. TRHR cells, calcium flux fluo-8, FDSS agonist mode. activation, % at 2 µM; also: 0% is about no effect
#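 TRHR-expressing cells, plated overnight in medium with 10% serum, were loaded with fluo-8 calcium dye at room temperature. After a 10 s baseline, library compound was pin-added and calcium release was recorded kinetically (ex 480/em 530) as agonist response.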
# TRHR enhancer = allosteric enhancers of human TRH receptor; P34981; enhancement, % at 2 µM; AID 493056; TRHR cells, fluo-8 calcium fluorescence, EC20 TRH enhancement; hit rate 0.66% among 360,000; in the data active = enhancement above about 30%; also: 0% is about no effect
#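 Enhancer read-out: after compound pinning and an initial kinetic agonist-mode read, an EC20 of TRH (10 nM final) was injected and fluo-8 calcium signal (Ex 480/Em 530) followed at 1 s/cycle for 100 cycles in TRHR-expressing cells.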
# D1 agonist = agonists of human D1 dopamine receptor; hit rate 1% among 360,000; AID 504660; P21728; activation, % at 2 µM; HEK293 T-REx D1 cells, calcium flux, agonist mode; also: 0% is about no effect
# Target sequence (P21728 whole entry, looked up): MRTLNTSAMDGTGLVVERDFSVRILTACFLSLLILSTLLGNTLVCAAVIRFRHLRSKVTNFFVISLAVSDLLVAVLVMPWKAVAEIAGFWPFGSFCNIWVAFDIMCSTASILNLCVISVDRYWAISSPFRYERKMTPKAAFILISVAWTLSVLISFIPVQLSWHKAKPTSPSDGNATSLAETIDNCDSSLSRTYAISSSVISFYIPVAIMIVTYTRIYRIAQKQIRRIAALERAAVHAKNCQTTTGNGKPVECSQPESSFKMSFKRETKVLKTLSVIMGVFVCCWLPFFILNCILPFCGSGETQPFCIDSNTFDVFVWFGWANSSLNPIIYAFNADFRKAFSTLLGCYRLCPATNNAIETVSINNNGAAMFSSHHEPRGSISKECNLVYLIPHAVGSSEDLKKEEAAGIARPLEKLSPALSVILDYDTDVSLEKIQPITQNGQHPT
#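 Inducible HEK293 T-REx D1 cells, force-coupled to calcium signalling, were plated at 4000 cells/well with tetracycline and held overnight at 30 C. After no-wash calcium dye loading, compound-evoked calcium rise over 180 s flagged agonists.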
# D1 PAM = enhances dopamine response at the human D1 receptor. P21728. HEK293 TREx D1 cells, calcium flux, dopamine EC20 potentiation. potentiation, % at 10 µM. hit rate 0.036% among 360,000. AID 504651; in the data active = potentiation above about 30%; also: 0% is about no effect
# D1 antag = antagonists of human D1 dopamine receptor; HEK293 TREx D1 cells, calcium flux, dopamine EC80; stronger effect = lower value; activity change, negative = inhibition, % at 10 µM; P21728; hit rate 3.2% among 360,000; in the data active = activity change below about -30%; also: % is scaled to controls: 0 for no effect and ±100 for the full control effect
#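 Inducible Hek293 Trex D1 cells (tetracycline, overnight, 30 C). Calcium dye 30–90 min RT. Antagonist mode: EC80 dopamine added after 180 s compound read.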
# * hit, by the source's call; · = not tested or not shown. Sampled rows, rich in hits. Any-hit rate of the full collection: about 4.7%. Rule as the data show it, unless noted: active = activation above about 30%; inactive = the rest.
SMILES,TRHR ag,TRHR enhancer,D1 agonist,D1 PAM,D1 antag
CC(Sc1ncc(S(=O)(=O)c2ccc(C(C)C)cc2)c(N)n1)C(=O)Nc1ccccc1 (stereo not given),0.6,5.7,5.7,1.4,-11.4
Cc1ccccc1NC(=O)Nc1nnc(Cc2ccc([N+](=O)[O-])cc2)s1,0.6,39.8*,5.0,-3.2,20.7
COc1cc2c3nnc(-c4ccc(F)cc4)c-3cn(Cc3ccc(F)cc3)c2cc1OC,-0.4,-3.2,2.2,-10.3,-36.8*
CCC(C(=O)OCC(=O)NC(=O)c1ccccc1OC)c1ccccc1 (stereo not given),-0.3,5.9,7.9,-1.1,-1.9
Fc1cccc(Cl)c1Cn1c(-c2cccs2)nc2ccccc21,-1.0,-6.7,1.8,0.9,6.9
O=C(N/N=C/c1cccs1)c1ccc(NC(=O)c2ccccc2Cl)cc1,-0.2,3.0,2.5,-17.8,-53.1*
Cc1nn(C)cc1CNC(=O)COc1ccc(Cl)cc1Cl,2.2,8.8,8.2,-5.7,-32.8*
COC(C(=O)Nc1ccc(NC(=O)C(OC)c2ccccc2)cc1)c1ccccc1 (stereo not given),3.5,-3.1,5.2,-1.2,-24.7
CCS(=O)(=O)CCn1c([N+](=O)[O-])cnc1C,0.4,37.5*,0.0,2.4,-18.4
CCCN1C(=O)S/C(=C\c2ccc(N3CCOCC3)cc2C)C1=O,-0.6,10.2,5.0,-6.2,-3.0
O=C(CCN1C(=O)COc2ccccc21)NCCCN1CCN(c2ccccc2F)CC1,0.6,-2.9,0.1,-5.0,-39.8*
O=C(C[n+]1cccc(CNC(=O)c2ccc(OC(F)F)cc2)c1)Nc1ccccc1Cl,0.6,8.7,1.0,-2.1,-31.7*
COCCCNC(=O)c1ccc(Cn2c(=O)c3ccccc3n(CC(=O)Nc3c(C)cccc3C)c2=O)cc1,0.5,-6.8,-0.5,-0.6,-12.1
CC1CCCCC12NC(=O)N(CC(=O)N1CCN(S(=O)(=O)Cc3ccccc3)CC1)C2=O (stereo not given),0.6,8.6,0.8,-5.3,-35.3*
COc1cc2c(cc1OC)C(COc1ccc3c(C)cc(=O)oc3c1)N(C(=O)Cc1ccccc1)CC2 (stereo not given),0.0,-3.4,-0.3,0.9,-17.8
COc1ccc(-c2csc(N(CCCN(C)C)C(=O)c3ccccc3C)n2)cc1,4.3,-1.3,33.4*,-11.3,-54.1*
CSc1cccc(NC(=O)CC(c2ccc(F)cc2)N2Cc3ccccc3C2=O)c1 (stereo not given),-0.6,7.3,8.0,-2.2,-6.0
O=C(c1c(F)cccc1F)N1CCCC(c2nc(-c3ccc(F)cc3)no2)C1 (stereo not given),0.5,2.8,6.0,2.0,-31.0*
CNCCCC1c2ccccc2C=Cc2ccccc21,2.9,27.5,42.8*,-5.2,-21.9
Cc1cccc(N2CCN(C(=O)C3CCCN(S(=O)(=O)c4ccc(Br)s4)C3)CC2)c1C (stereo not given),-0.5,-2.9,2.8,1.4,-13.5
COc1cc(-c2n[nH]c(=S)n2/N=C/c2cccn2C)cc(OC)c1OC,18.9,2.0,77.9*,-2.4,-58.7*
COc1cc(CNCCc2ccc(S(N)(=O)=O)cc2)ccc1OCC(=O)NC(C)(C)C,1.2,6.1,2.0,-0.5,7.1
CC(=O)c1ccc(OCc2cc(C(=O)N3CCC[C@H]3CO)no2)cc1,-0.4,-0.3,3.3,-3.1,-24.6
CCn1c(=O)c2cc(C(=O)N(C)c3cc(C)ccc3C)sc2c2ccccc21,-0.3,4.6,2.2,0.6,-4.1
N#C/C(=N\Nc1ccc(Cl)c(Cl)c1)C(=O)C1CC1,0.2,-3.0,23.0,-4.8,-44.3*
SMILES,TRHR ag,TRHR enhancer,D1 agonist,D1 PAM,D1 antag
O=C(COCc1cc(-c2ccc3c(c2)OCO3)on1)Nc1cc(C(F)(F)F)ccc1Cl,2.9,1.7,32.6*,-1.5,-7.0
Cc1ccc(CNC(=O)c2ccc3c(O)c(S(=O)(=O)c4ccc(Cl)cc4)c(=O)[nH]c3c2)cc1,0.1,7.1,1.1,-5.6,5.5
CN(CC(=O)Nc1cccc(F)c1)C(=O)c1ccc(C(=O)c2ccccc2)cc1,4.1,-5.1,17.6,-5.8,-60.3*
C=Cc1ncc(OC)c2c1[nH]c1ccccc12,0.7,3.8,3.8,-5.7,-55.2*
CSc1ccccc1NC(=O)c1ccncc1,-0.1,1.9,0.9,2.5,1.9
CN(C)c1ccc(NC(=O)CCSc2nc(-c3ccco3)cc(C(F)(F)F)n2)cc1,0.3,10.2,0.7,-5.8,-32.6*
COc1ccc(CCNC(=S)N2CCC(C(=O)c3ccc(F)cc3)CC2)cc1OC,0.2,1.2,13.9,-5.9,-43.9*
COc1ccc(C(=O)C2CCN(C(=S)NCCc3ccc(OC)c(OC)c3)CC2)cc1,1.2,0.2,13.6,-2.7,-18.5
Cc1ccc(S(=O)(=O)NCc2ccc(C(=O)NCCCN3CCC(Cc4ccccc4)CC3)cc2)cc1,0.0,4.9,29.9,-14.7,-82.8*
CC1CCN(CC(=O)N2c3ccccc3CC2C)CC1 (stereo not given),-2.0,-0.5,5.3,-2.4,1.3
COc1ccc2[nH]cc(C(=O)CN3CCN(C/C=C/c4ccccc4)CC3)c2c1,-0.1,8.0,85.6*,-2.5,-2.9
CCCc1cc(C(=O)Nc2ccc(C(=O)c3ccc(C)cc3)cc2)n(C)n1,0.6,2.4,6.0,-14.1,-34.9*
COc1cccc(-n2nc(C#N)c(Cl)cc2=O)c1,-1.3,-8.0,4.9,-2.6,-31.9*
Cc1cc(C)cc(N(CC(=O)NC2CCCC2)C(=O)CCC(=O)Nc2nc(C)cs2)c1,-0.2,23.0,57.5*,-8.7,-19.4
CCOc1ccc(NC(=O)Cc2ccccc2)c([N+](=O)[O-])c1,-1.6,0.3,0.5,-4.8,9.0
COC(=O)c1cc(NC(=O)Nc2ccccc2)ccc1Cl,0.9,-2.1,41.3*,-5.2,-53.5*
CCc1ccc(NC(=O)c2ccc3c(c2)c(C)c(C)n3Cc2ccccc2)cc1,0.3,-0.1,1.0,-4.0,13.1
Cc1cccc(NC(=S)NC(=O)Cc2ccccc2)c1C,11.5,-5.0,65.5*,-2.8,6.2
CCOc1ccc(NC(=O)CC2C(=O)N(c3ccccc3)C(=O)N2C2CCCCC2)cc1 (stereo not given),-0.4,1.0,-1.6,-1.6,-1.5
O=C(Nc1ccc2c(c1)OCO2)c1cc2nc(C3CC3)cc(C(F)(F)F)n2n1,0.5,-3.3,0.8,2.0,4.4
COc1cccc(N2CCN(S(=O)(=O)c3cn(C)c(C)n3)CC2)c1,0.4,2.6,0.2,-2.0,3.6
CCOC(=O)c1sc(NC(=O)c2nc(SCC)ncc2Cl)c(C(=O)OCC)c1C,0.8,7.5,4.8,-0.9,1.2
COc1ccc(CC2(C)OC(c3ccc(C)cc3)=NN2C(C)=O)cc1 (stereo not given),-0.8,7.9,5.9,-4.7,13.2
